Hits are enriched below; roughly 2.9% of the tested compounds scored in any of these assays.
FAS-TE inh: blocks the thioesterase domain of human fatty acid synthase; P49327; recombinant FAS-TE, OMFH fluorogenic substrate, fluorescence endpoint; inhibition, % at 15 µM; 0.67% of 360,000 active;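 active = compounds whose normalised, plate-corrected inhibition of enzyme fluorescence in the single-dose primary screen is 50% or more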;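 also: 0% = DMSO with enzyme and 100% = substrate without enzyme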
GAA850 FXN act: increases GAA850 frataxin promoter reporter activity. HEK293 lucGAA850 FXN promoter luciferase reporter, 24 h; percent of 10 µM SAHA response. activation, % at 6 µM. 0.56% of 360,000 active;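 active = activation above the average of all compounds screened plus 3 SD, cutoff fixed separately per campaign, cut at about 7.5% in these data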;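 also: 0% = DMSO wells and 100% = 10 µM SAHA wells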
SMARCA2 act: activators of SMARCA2 function; MG213 cells, MMTV-luciferase reporter, dexamethasone, overnight; activation, % at 9.1 µM; 1% of 370,000 active; in the data active = activation above about 7.8%;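 also: 0% = vehicle wells and 100% = reference activator wells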
KLK7 zymogen act: proKLK7 (human) activation, primary screen | P49862 | purified proKLK7, EDANS-DABCYL substrate fluorescence; 100% is mature enzyme control, 0% vehicle | activation, % at 7 µM | 0.9% of 370,000 active | AID 652039;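 active = activation above the mean of all tested compounds plus 3 SD, computed per campaign excluding outliers beyond control limits, cut at about 13% in these data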
Target sequence (P49862 whole entry, looked up): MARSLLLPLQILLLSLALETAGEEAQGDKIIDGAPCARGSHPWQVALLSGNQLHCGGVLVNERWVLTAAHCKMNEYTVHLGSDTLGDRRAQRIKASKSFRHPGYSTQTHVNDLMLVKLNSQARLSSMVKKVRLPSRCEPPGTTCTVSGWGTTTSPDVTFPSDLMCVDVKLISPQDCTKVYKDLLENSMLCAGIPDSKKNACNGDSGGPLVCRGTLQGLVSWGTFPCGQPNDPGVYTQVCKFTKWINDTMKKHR
proKLK7 act conf: proKLK7 activation, confirmation; activation, % at 7 µM; purified proKLK7, EDANS-DABCYL substrate fluorescence; scaled: vehicle 0, mature enzyme 100; AID 686949; shares compounds with KLK7 zymogen act; 68% of 3,200 active;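 active = activation, as change over the incubation, above the mean of all tested compounds plus 3 SD, cut at about 13% in these data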
EDANS-DABCYL int: counter-screen for kallikrein-7 activators: EDANS-DABCYL optical interference | shares compounds with KLK7 zymogen act | EDANS-DABCYL substrate fluorescence interference, no enzyme, 4 h; solvent 0%, active enzyme control 100% | activation, % at 7 µM | 80% of 3,200 active | AID 686952;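 active = activation above the all-compound mean plus 3 SD, ignoring values outside control-based bounds, cut at about 4.8% in these data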;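 also: value is the 4 h activation minus the activation read at time zero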
K7 EDANS ctr: EDANS fluorescence interference in dose response, no enzyme; EDANS-DABCYL peptide fluorescence interference; EC50, µM; shares compounds with KLK7 zymogen act; 20% of 250 active;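 active = compounds that raise the fluorescence signal in this interference counterscreen, with EC50 at or below 10 µM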;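 also: intact quenched peptide substrate alone read at 355 nm excitation and 520 nm emission; signal is fluorescence gain from T0 to T4 after four hours at room temperature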
The depositor's hits bear a star; · = not tested or not shown.

SMILES	FAS-TE inh	GAA850 FXN act	SMARCA2 act	KLK7 zymogen act	proKLK7 act conf	EDANS-DABCYL int	others
c1ccc2c(c1)NC(c1ccncc1)n1c-2nc2ccccc21 (centres undefined)	-14.1	2.0	6.2	28.9*	0.0	3.0
CCCCn1nc2cc(C(=O)NCC3CC3)ccc2c1OCC	-8.2	-0.1	1.8	17.6*	-2.9	-5.4
O=C(Nc1cccc(-c2nc3ccccc3[nH]2)c1)c1cccc(NC(=O)c2ccco2)c1	1.2	-6.5	7.4	33.9*	1.1	2.1
CCc1cc2c(=O)c(Oc3ccccc3)c(C)oc2cc1O	-4.7	0.7	-6.0	55.1*	65.3*	77.6*
Cc1ccccc1-c1noc(-c2cccs2)n1	22.3	1.2	0.2	-0.1	·	·
CC(C)OCCOc1ccc2oc(-c3ccco3)cc(=O)c2c1	-1.2	3.1	-0.4	24.1*	37.3*	-6.0	K7 EDANS ctr=>69.5
Cc1ccc(C(=O)Nc2nc3ccccc3n2CCN2CCCC2)cc1	-10.2	5.0	4.4	-0.7	·	·
Cc1[nH]n(-c2ccccc2)c(=O)c1C=Nc1cnc2ccccc2c1	9.8	-0.4	1.4	46.2*	21.4*	21.5*
Cc1ccc(-c2cnc(-c3ccncc3)o2)cc1	-4.6	5.1	6.2	73.7*	65.0*	69.8*
CN1C(=O)c2ccccc2N(C)C1c1ccc(F)cc1 (centres undefined)	-3.9	-1.1	-1.8	18.5*	26.8*	14.1*	K7 EDANS ctr=>69.5
COC(=O)c1ccccc1NC(=O)N1CCN(c2ccc(F)cc2)CC1	13.2	-0.4	-1.7	0.3	·	·
COc1ccc(C2Nc3ccccc3C(=O)N2NC(=O)c2ccccc2)cc1OC (centres undefined)	-3.1	2.5	3.5	3.7	·	·
Cc1cc(=O)oc2cc(O)cc(O)c12	-4.2	0.5	0.9	65.8*	67.3*	76.4*
COc1ccccc1/C=C/c1nc(S(=O)(=O)c2ccccc2)c(N2CCC(C(N)=O)CC2)o1	-1.6	0.5	-2.1	-0.7	·	·
Fc1ccc(-c2nc3cnccn3c2NC2CCCC2)cc1	0.8	0.0	-0.4	57.9*	63.1*	3.7	K7 EDANS ctr=>69.5
CCN(CC)CCN1C(=O)c2ccccc2NC1c1ccc(Br)cc1 (centres undefined)	-2.4	-3.0	-1.3	60.8*	12.3	23.2*
CC(C)C[C@H](NC(=O)c1nc[nH]c1C(=O)N[C@@H](CCCCNC(=O)OC(C)(C)C)C(=O)OC(C)(C)C)C(=O)OCc1ccccc1	19.8	-1.7	-0.3	0.6	·	·
CCOC(=O)CNc1c(-c2ccc(O)cc2)nc2ccccn12	-5.2	3.7	-1.0	20.1*	27.3*	61.9*
COCCNc1ncnc2c1ncn2[C@H]1CN(Cc2cccs2)C[C@@H](CO)O1	-5.6	-0.2	-1.6	-0.3	·	·
CCc1c(C)sc(NC(=O)CSc2nc3c(c(C(F)(F)F)n2)CCc2ccccc2-3)c1C#N	-3.6	-0.9	-3.8	-0.5	·	·
CC(=O)N1CCC(C(=O)Nc2cc(C)cc(C)c2)CC1	-5.2	-1.6	-2.4	-0.7	·	·
COc1cc(OC)c2ccc(=O)oc2c1	-4.4	0.7	-0.1	89.9*	49.2*	61.1*
COc1cc(C(=O)NCC(=O)OCc2ccc(F)cc2)cc(OC)c1OC	-4.3	1.6	4.4	0.3	·	·
O=C(CCN1C(=O)/C(=C/c2ccccc2)SC1=S)NNC(=O)c1ccncc1	-1.5	0.1	1.9	-0.1	·	·
Cc1cccc(C2=NN(c3ccccc3)[C@@H](C(=O)N3CCOC3=O)[C@@H]2c2ccc(F)cc2)c1	41.5	-0.7	2.4	-229.1	·	·
C=C(C)Cn1c2ccc(NC(=O)CCc3cccnc3)cc2c(=O)n1C	-9.3	2.0	-1.6	20.9*	22.6*	26.0*
CCOc1ccc(NC(=O)c2ccc3c(c2)N(C)CCS3)cc1	-2.4	2.2	2.6	0.5	·	·
COc1ccc(S(=O)(=O)N2CC(=O)Nc3ccccc32)cc1F	-0.3	1.2	-1.1	2.4	·	·
N#C/C(=C\c1c(Cl)cccc1Cl)c1nc2ccccc2[nH]1	26.4	4.5	4.4	1.1	·	·
O=C(COc1ccc(/C=N/NC(=O)c2ccncc2)cc1)Nc1ccccc1	-1.5	0.6	2.2	26.8*	-21.6	-15.4
